Data from PubChem BioAssay (EPA / NIEHS).
Several values for one entry are separate records, joined by “and”; a condition that tells them apart may be missing. Equal values may be shown once. A structure can be active in one record and inactive in another. Activity calls are given as the source filed them. How the source made its calls: active means hit-call score of the fitted dose curve at least 0.9, where 1 is the maximum; inactive means score below 0.9.

How the values were obtained:
[1] = read-out: Macrophage colony-stimulating factor (MCSF), CSF1 (gene 1435); experiment: BSK_hDFCGF_MCSF: BioMAP Diversity Plus: hDFCGF Assay for Macrophage colony-stimulating factor (MCSF) Biomarker Activity (AID 2283060); settings: primary human foreskin fibroblasts; actives raise or lower the signal
Procedure, shortened: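 Human foreskin primary fibroblasts were treated with test chemical for 24 h, and M-CSF was then measured by ELISA. Data were fitted bidirectionally against DMSO as the negative control and activity baseline.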

[2] = BSK_hDFCGF_SRB: Viability Assessment in the BioMAP Diversity Plus: hDFCGF Assay (AID 2283061); settings: primary human foreskin fibroblasts;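 further: cells exposed to compound for 24 h before the read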
Procedure, shortened: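 Human foreskin primary fibroblasts were treated with compound and assessed 24 h after dosing. Total protein was measured by sulforhodamine B staining (0.1% SRB after 10% TCA fixation, 560 nm read) as a cytotoxicity marker, with bidirectional fitting against DMSO baseline.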

[3] = read-out: TIMP metallopeptidase inhibitor 1 (TIMP1), TIMP1 (gene 7076); experiment: BSK_hDFCGF_TIMP1: BioMAP Diversity Plus: hDFCGF Assay for TIMP metallopeptidase inhibitor 1 (TIMP1) Biomarker Activity (AID 2283062); settings: primary human foreskin fibroblasts; actives raise or lower the signal
Procedure, shortened: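 Primary human foreskin fibroblasts in the hDFCGF system were dosed with compound for 24 h, then TIMP-1 was measured by ELISA. Activity was fitted bidirectionally relative to DMSO control; parallel SRB staining assessed cytotoxicity.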

[4] = read-out: Monokine induced gamma interferon (MIG), CXCL9 (gene 4283); experiment: BSK_hDFCGF_MIG: BioMAP Diversity Plus: hDFCGF Assay for Monokine induced gamma interferon (MIG) Biomarker Activity (AID 2283063); settings: primary human foreskin fibroblasts; actives raise or lower the signal
Procedure, shortened: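 ELISA read-out of MIG from primary human dermal fibroblasts 24 h post-dosing. Gain or loss of signal fitted bidirectionally, DMSO as baseline.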

[5] = read-out: Matrix Metallopeptidase 1 (MMP1), MMP1 (gene 4312); experiment: BSK_hDFCGF_MMP1: BioMAP Diversity Plus: hDFCGF Assay for Matrix Metallopeptidase 1 (MMP1) Biomarker Activity (AID 2283064); settings: primary human foreskin fibroblasts; actives raise or lower the signal
Procedure, shortened: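 MMP1 levels quantified by ELISA 24 h after dosing human dermal fibroblast cultures, with parallel SRB total-protein staining for overt cytotoxicity. Data fitted in both directions against DMSO baseline.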

[6] = read-out: Vascular cell adhesion molecule 1 (VCAM1), VCAM1 (gene 7412); experiment: BSK_hDFCGF_VCAM1: BioMAP Diversity Plus: hDFCGF Assay for Vascular cell adhesion molecule 1 (VCAM1) Biomarker Activity (AID 2283065); settings: primary human foreskin fibroblasts; actives raise or lower the signal;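 on AC50: VCAM-1 protein level quantified by ELISA after 24 h chemical exposure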
Procedure, shortened: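 Primary human foreskin fibroblasts (hDFCGF system) were dosed with chemical and VCAM-1 was measured by ELISA 24 h later. Bidirectional curve fitting used DMSO as negative control and activity baseline.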

[7] = read-out: Plasminogen activator inhibitor-1 (PAI1), SERPINE1 (gene 5054); experiment: BSK_hDFCGF_PAI1: BioMAP Diversity Plus: hDFCGF Assay for Plasminogen activator inhibitor-1 (PAI1) Biomarker Activity (AID 2283066); settings: primary human foreskin fibroblasts; actives raise or lower the signal
Procedure, shortened: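 PAI-1 levels in human dermal foreskin fibroblasts were quantified by ELISA 24 h after dosing, with gain or loss analysed against DMSO. Overt cytotoxicity was checked by sulforhodamine B total-protein staining in parallel cultures.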

[8] = read-out: Intercellular Adhesion Molecule 1 (ICAM1), ICAM1 (gene 3383); experiment: BSK_KF3CT_ICAM1: BioMAP Diversity Plus: KF3CT Assay for Intercellular Adhesion Molecule 1 (ICAM1) Biomarker Activity (AID 2283067); settings: primary human keratinocytes with fibroblasts; actives raise or lower the signal
Procedure, shortened: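 Human keratinocyte plus foreskin fibroblast primary co-culture was exposed to chemical for 24 h. ICAM-1 was then quantified by ELISA, and the data were fit bidirectionally against DMSO as the negative control and baseline.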

[9] = read-out: Interferon-gamma inducible Protein 10 (IP10), CXCL10 (gene 3627); experiment: BSK_KF3CT_IP10: BioMAP Diversity Plus: KF3CT Assay for Interferon-gamma inducible Protein 10 (IP10) Biomarker Activity (AID 2283068); settings: primary human keratinocytes with fibroblasts; actives raise or lower the signal
Procedure, shortened: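 KF3CT co-culture (keratinocytes + foreskin fibroblasts), 24 h compound, IP-10 by ELISA; bidirectional fit vs DMSO baseline.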

[10] = BSK_KF3CT_SRB: Viability Assessment in the BioMAP Diversity Plus: KF3CT Assay (AID 2283069); settings: primary human keratinocytes with fibroblasts;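 further: fitted for both signal gain and loss against DMSO baseline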
Procedure, shortened: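 Cytotoxicity was gauged by SRB staining (0.1% SRB, 10% TCA fixation, 560 nm) of parallel cultures at 24 h. The cells were primary human skin keratinocytes co-cultured with fibroblasts, and activity was fitted in both directions against DMSO.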

Measured: AC50

C[C@@H]1C[C@H]2[C@@H]3CCC4=CC(=O)C=C[C@]4(C)[C@@]3(F)[C@@H](O)C[C@]2(C)[C@@]1(O)C(=O)COP(=O)(O)O
inactive: [1] | [2] | [3] | [4] | [5] | [6] | [7] | [8] | [9] | [10]
active: [1] 615 nM and 730 nM | [2] 3.28 µM | [3] 2.65 µM | [5] 1.42 µM and 386 nM | [6] 8.68 µM

Cc1cc(C)c(O)c(C)c1
inactive: all assays above

CCOC(=O)CC(O)(CC(=O)OCC)C(=O)OCC
inactive: all assays above

C=C(C)C(=O)OCCC(F)(F)C(F)(F)C(F)(F)C(F)(F)C(F)(F)C(F)(F)F
active: [1] 23.2 µM
inactive: [1] | [2] | [3] | [4] | [5] | [6] | [7] | [8] | [9] | [10]

CC(C)(C)c1ccc(O)c(C(C)(C)C)c1
active: [1] 8.8 µM | [2] 11.9 µM | [3] 11.5 µM | [4] 11.7 µM | [5] 11.3 µM | [6] 9.1 µM | [7] 10.3 µM | [8] 14.6 µM | [9] 14.2 µM | [10] 8.27 µM

O=C(O)Cc1cc(I)c(Oc2cc(I)c(O)c(I)c2)c(I)c1
active: [1] 14 µM | [2] 12.2 µM | [4] 10.7 µM | [5] 8.58 µM | [6] 8.85 µM | [7] 8.1 µM | [8] 16.7 µM | [9] 4.59 µM | [10] 10.1 µM
inactive: [3]

CC(O)CO (configuration not stated)
inactive: all assays above

CC#C[C@]1(O)CC[C@H]2[C@@H]3CCC4=CC(=O)CCC4=C3[C@@H](c3ccc(N(C)C)cc3)C[C@@]21C
active: [2] 20 µM | [5] 26.1 µM | [7] 11.2 µM | [8] 20 µM
inactive: all other assays above

OCCC(F)(F)C(F)(F)C(F)(F)C(F)(F)C(F)(F)C(F)(F)F
active: [1] 54.2 µM | [2] 51.3 µM and 46.8 µM | [3] 53.1 µM and 47.1 µM | [4] 55.4 µM and 54.7 µM | [5] 55.1 µM | [6] 30 µM and 47.4 µM | [7] 53.5 µM and 55.3 µM
inactive: [1] | [2] | [3] | [4] | [5] | [6] | [7] | [8] | [9] | [10]

O=C(OCCOCCOC(=O)c1ccccc1)c1ccccc1
inactive: all assays above

CC(C)(C)c1cccc(C(C)(C)C)c1O
active: [1] 31 µM | [2] 35.7 µM | [3] 36.3 µM | [4] 34.9 µM | [5] 35.9 µM | [6] 35.5 µM | [7] 36.6 µM | [8] 37.9 µM | [9] 37.5 µM | [10] 33.8 µM

c1ccc2c(c1)Cc1ccccc1-2
inactive: all assays above

O=c1c(-c2ccc(O)cc2)coc2cc(O)ccc12
inactive: all assays above

Cc1cc(CCN2CCN(c3nsc4ccccc34)CC2)cc2c1NC(=O)CC2(C)C
active: [1] 10.8 µM | [2] 13.4 µM | [3] 9.33 µM | [4] 10.9 µM | [5] 8.43 µM | [6] 5.57 µM | [7] 14.6 µM | [8] 29.6 µM | [9] 33.4 µM | [10] 11.7 µM

CC(=O)CC(C)(C)O
inactive: all assays above

COC(=O)CCCCC(=O)OC
inactive: all assays above

O=C(O)c1ccccc1C(c1ccc(O)cc1)c1ccc(O)cc1
inactive: all assays above

CC(C)(C)CC(C)(C)c1ccc(O)c(-n2nc3ccccc3n2)c1
active: [1] 5.47 µM | [2] 9.39 µM | [4] 7.74 µM | [6] 15.8 µM | [7] 11.3 µM
inactive: all other assays above

CCCCCCCCCCCCc1ccccc1S(=O)(=O)O
active: [1] 11.4 µM | [2] 6.52 µM | [3] 11.9 µM | [4] 11.7 µM | [5] 7.55 µM | [6] 11.6 µM | [7] 6.87 µM | [8] 31.5 µM | [9] 13 µM | [10] 12.8 µM

Cc1oc(-c2ccccc2)nc1CCOc1ccc(C[C@H](Nc2ccccc2C(=O)c2ccccc2)C(=O)O)cc1
active: [1] 3.14 µM | [2] 2.42 µM | [3] 3.99 µM | [4] 6.07 µM | [5] 2.05 µM | [6] 3.61 µM | [7] 2.79 µM | [8] 7.43 µM | [9] 2.86 µM | [10] 4.3 µM

COCC(C)O (configuration not stated)
inactive: all assays above

CN(C)C=O
inactive: all assays above

CC(=O)NC1(c2cccc(F)c2)CCN(CC[C@@]2(c3ccc(Cl)c(Cl)c3)CN(c3ccccc3)C(=O)CO2)CC1
inactive: [8]
active: [1] 24.5 µM | [2] 24.5 µM | [3] 26.7 µM | [4] 31.8 µM | [5] 30.2 µM | [6] 27 µM | [7] 23.8 µM | [9] 25.3 µM | [10] 25.1 µM

CCc1ccc(CCOc2ccc(CC3SC(=O)NC3=O)cc2)nc1 (configuration not stated)
inactive: all assays above

CCCCCCC(=O)O
not listed: [10]
inactive: all other assays above

CN1CCC[C@H]1c1cccnc1
inactive: all assays above

ClC1=C(Cl)C(Cl)(Cl)C(Cl)=C1Cl
active: [1] 9.09 µM | [2] 12.8 µM | [3] 12.4 µM | [4] 13.6 µM | [5] 13.9 µM | [6] 6.75 µM | [7] 8.9 µM | [8] 9.94 µM | [9] 8.82 µM | [10] 7.42 µM

CCc1nn(C2CCCCC2)c2cc(C3(C#N)CCC(C(=O)O)CC3)ccc12 (configuration not stated)
active: [1] 5.16 µM | [2] 4.51 µM | [3] 3.54 µM | [4] 20 µM | [5] 8.18 µM | [6] 7.89 µM | [7] 5.35 µM | [9] 28.1 µM
inactive: [8] | [10]

CCN(CC)CCNc1ccc(CNC=O)c2sc3ccc(OC)cc3c(=O)c12
active: [1] 12.9 µM | [2] 14.6 µM | [3] 13.1 µM | [4] 34.2 µM | [5] 10.7 µM | [6] 32.4 µM | [7] 11 µM | [8] 31.6 µM | [9] 30.8 µM | [10] 26.4 µM

CC[C@H](C)[C@@H](C(=O)O)n1sc2ccccc2c1=O
inactive: all assays above

OCCC(F)(F)C(F)(F)C(F)(F)C(F)(F)C(F)(F)C(F)(F)C(F)(F)C(F)(F)F
active: [1] 13.8 µM and 12.1 µM | [2] 13.8 µM and 15.5 µM | [3] 16.3 µM and 14.6 µM | [4] 18 µM and 17.8 µM | [5] 17.9 µM and 17 µM | [6] 16.1 µM and 12.8 µM | [7] 12.8 µM | [8] 23.2 µM and 20 µM | [9] 15.7 µM | [10] 18.1 µM and 14.5 µM
inactive: [1] | [2] | [3] | [4] | [5] | [6] | [7] | [8] | [9] | [10]
